Sampled rows, rich in hits. Any-hit rate of the full collection: about 19%.
DT40 TDP1 CPT: qHTS for Inhibitors of human tyrosyl-DNA phosphodiesterase 1 (TDP1): qHTS in cells in presence of CPT. chicken DT40 Tdp1-/-;hTDP1 cells + 20 nM CPT, ATP luminescence, 48 h. Potency, µM (highest dose often 46.2 µM), inactives show at the top dose activity change, negative = growth inhibition, actives largely listed as inhibitors. actives 12% (n = 420,000); also: potency is read from the fitted curve at half-maximal effect; nearly all actives have a fitted effect of over 55% in size
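Chicken DT40 Tdp1-/- cells stably complemented with human TDP1 were seeded at 400 cells/well in medium containing 20 nM camptothecin, exposed to pin-transferred compounds, and grown at 37 °C for at least 48 hr. Viability was read as ATP luminescence.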
HT1080-NT tox: qHTS for induction of synthetic lethality in tumor cells producing 2HG: qHTS for the HT-1080-NT fibrosarcoma cell line; actives 1.6% (n = 360,000); HT-1080-NT fibrosarcoma viability, CellTiter-Glo ATP luminescence, 48 h; Potency, µM (series often up to 46.1 µM), for inactives: at the highest dose activity, negative = less viability, usual class: cytotoxic;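 also: NT is the 2HG producing partner of a matched IDH1 knockdown line; potency is read from the fitted curve at half-maximal effect; 0% = DMSO-treated cells and -100% = media-only wells without cells; nearly all actives have a fitted effect of over 55% in size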
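Toxicity toward the 2HG-producing NT line was scored as %Activity, normalised to DMSO and no-cell wells, from CellTiter-Glo luminescence after 48 hours' treatment.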
IL-1B inflam inh: qHTS for Inhibitors of Inflammasome Signaling: IL-1-beta AlphaLISA Primary Screen. actives 4.7% (n = 360,000). activity change, % at 57.5 µM. THP-1 LPS/ATP IL-1B secretion, AlphaLISA, 16 h; hits give low values; in the data active = activity change below about -50%; inconclusive = mostly about -30% to -49%
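THP-1 cells pretreated 1 hr with compounds (up to 57.5 uM final), then stimulated with LPS (250 ng/mL final) plus ATP (1.25 mM final); secreted IL-1B measured by AlphaLISA after 16 hr, decreased signal indicating inhibition.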
HT1080 IDH1KD tx: qHTS for induction of synthetic lethality in tumor cells producing 2HG: qHTS for the HT-1080-IDH1KD cell line; actives 2% (n = 360,000); AID 686971, 2013; Potency, µM (titrated, usually from 46.1 µM), inactives show at the highest dose activity, negative = toxicity, usual class: cytotoxic; HT-1080 IDH1 knockdown viability, ATP luminescence, 48 h;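 also: potency is read from the fitted curve at half-maximal effect; 0% = DMSO wells and -100% = cell-free medium wells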
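Assay cells: HT-1080 with IDH1 knockdown, 750 per well, RPMI/5% FBS. Exposure: 48 h at 37 °C following 2 h pre-incubation. Read: CellTiter-Glo luminescence; fitted concentration-response, curve class assigned.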
DT40 TDP1 no CPT: qHTS for Inhibitors of human tyrosyl-DNA phosphodiesterase 1 (TDP1): qHTS in cells in absence of CPT. DT40 Tdp1-/- hTDP1 cells, no CPT, ATP luminescence, 48 h. Potency, µM (highest dose often 46.2 µM), inactives show at the highest dose activity change, negative = growth inhibition, usual class: inhibitors. actives 15% (n = 420,000). AID 686978, 2013; also: potency is read from the fitted curve at half-maximal effect; nearly all actives have a fitted effect of over 55% in size
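Growth of hTDP1-complemented DT40 Tdp1-knockout cells is measured by ATP luminescence after at least 48 hr compound exposure at 37 °C, with DMSO substituting for the 20 nM CPT used in the parallel screen.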
* marks the source's active call; other numbers are inactive results; ? = inconclusive; . = not tested or not shown; [ ] = another dose, or the depositor's remark. Unless noted, calls follow the shape of the dose curve; as a rule, active = well fitted curve in the direction sought with a large enough effect; inconclusive = small, poorly fitted or top-dose-only effect, or another doubt; inactive = no such curve, though single readings can be large; an effect the other way counts as inactive or inconclusive. Unless noted, % is scaled to controls: 0 for no effect and ±100 for the full control effect.

SMILES	DT40 TDP1 CPT	HT1080-NT tox	IL-1B inflam inh	HT1080 IDH1KD tx	DT40 TDP1 no CPT
Cc1ccc(C(=O)N/C(=C\c2ccccc2)C(=O)OCc2ccccc2)cc1	29.1µM*	-1.3%	-50.7*	12.3%	?
COc1ccccc1NC(=O)COC(=O)c1cnccn1	7.8%	-4.6%	-1.3	-12.5%	2.4%
Cc1nc(-c2cccc(-c3noc(C)n3)c2)no1	-0.3%	20.7%	-8.5	2.8%	-16.3%
Cc1nc2cc(-c3cccc(F)c3)nn2c(C)c1CCC(=O)NCCc1ccccc1	25.9µM*	.	.	.	?
CC1Cc2ccccc2N1C(=O)CO/N=C/c1ccccc1OC(F)F (centres undefined)	?	-1.7%	-29.1	-18.7%	20.6µM*
COc1ccc(C2(CNC(=O)C(=O)Nc3ccc(F)cc3)CCCC2)cc1OC	18.4µM*	.	.	.	18.4µM*
C=CC[C@@H](CC(=O)N[C@H](CO)Cc1ccccc1)C(=O)N[C@H](COC(=O)[C@@H](CC=C)Cc1ccc(F)cc1)C(C)(C)C	?	?	?	-22.5%	?
Cc1ccc(C)c(N2CCN(C(=O)c3cc4cc5ccc(C)cc5nc4s3)CC2)c1	?	.	.	.	6.0%
Cc1ccc(C(C(=O)NCc2ccco2)N(CCc2ccccc2)C(=O)Cn2nnc3ccccc32)o1 (centres undefined)	?	-8.8%	1.5	-6.3%	?
O=C(Nc1cccc(-c2csc(Nc3ccc(Cl)cc3)n2)c1)c1cc([N+](=O)[O-])cc(C(F)(F)F)c1	18.4µM*	1.4%	-26.9	4.2%	18.4µM*
CNc1nnc(C(F)(F)F)s1	5.2%	11.7%	.	11.3%	-3.6%
c1ccc(N2CCN(c3ccccc3)C2c2cccnc2)cc1	?	-1.0%	-21.0	-0.8%	?
Cc1[nH]n(-c2ccccc2)c(=O)c1N=Nc1ccccc1O	0.517µM*	14.6µM*	123.9	9.2µM*	0.411µM*
CCc1nc2c(OCc3ccc(OC(F)F)cc3)cccn2c1N(C)C(=O)c1cccs1	20.6µM*	-15.8%	-13.6	-18.3%	16.4µM*
Cc1c(C(=O)NC2CCCc3ccccc32)oc2ccc(S(=O)(=O)N3CCCC3)cc12 (centres undefined)	8.2µM*	-6.2%	36.4	-5.3%	?
COc1cc2c(cc1OC)OC(C)(C)C=C2	6.4%[9.04 µM]	.	.	.	-6.3%[9.04 µM]
CCN(CC)S(=O)(=O)c1ccc(N2CCOCC2)c(NC(=O)C2=COCCO2)c1	?	5.3%	-8.1	8.6%	?
CCOC(=O)C1(Cc2cccc(OC)c2)CCCN(Cc2nccn2CC)C1 (centres undefined)	14.6µM*	-6.7%	-4.0	-18.0%	13µM*
COc1ccc(C(=O)Oc2c(C)occc2=O)cc1OC	4.5%	-4.3%	7.7	-2.5%	-3.2%
COc1ccc(/C=C/C(=O)NC(C)C)cc1Br	16.6%	0.9%	-9.8	11.6%	-4.7%
O=C1CCC[C@@H]2C=C[C@H](c3ccc(Br)cc3)[C@H]3CCN1[C@@H]32	?	-1.6%	-4.3	-14.0%	18.4µM*
Cc1cc(C)n2c(Nc3ccc4c(c3)OCCO4)c(-c3ccccc3)nc2n1	?	4.0%	-15.1	4.6%	?
O=C(/C=C/c1ccc[nH]1)c1ccc(F)cc1	-28.2%	12.7%	-1.5	12.8%	-10.3%
CCN(CC)c1ccc(/C=C/c2sc3ccccc3[n+]2CCCCI)cc1	0.631µM*	.	.	.	0.447µM*

Source: PubChem
